# Source: the supplement of paper PMC6992640
# Where a name gives a salt, the structure may show the parent alone. ± gives the standard deviation of the averaged measurements.
# How the values were obtained:
# Assay in all cases: cell viability (% of vehicle); higher = less cytotoxic
# Conditions in all cases: 10 µM; 72 h
# HCI01 = test system: HCI01 (cells of a triple-negative basal-like breast cancer xenograft)
# HCI03 = test system: HCI03 (cells of an ER-positive luminal breast cancer xenograft)
# HCI09 = test system: HCI09 (cells of a triple-negative luminal androgen receptor type breast cancer xenograft)
# HCI11 = test system: HCI11 (cells of an ER-positive luminal breast cancer xenograft)
# HCI13 = test system: HCI13 (cells of an ER-positive luminal breast cancer xenograft)
# HCI16 = test system: HCI16 (cells of a triple-negative basal-like breast cancer xenograft)
# UCD52 = test system: UCD52 (cells of a triple-negative basal-like breast cancer xenograft)
# WHIM2 = test system: WHIM2 (cells of a triple-negative basal-like breast cancer xenograft)
# WHIM30 = test system: WHIM30 (cells of a triple-negative basal-like breast cancer xenograft)
# 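Further: PDX cells carrying CMV promoter-driven luciferase, viability read as total photon flux per second by IVIS imaging following D-luciferin, vehicle control 0.1% DMSO.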
compound,measurement,setting,value
COc1cc(C2Oc3cc(C4Oc5cc(O)cc(O)c5C(=O)C4O)ccc3OC2CO)ccc1O (stereo not drawn) [Silymarin],cell viability,HCI01,111 ± 32
same,cell viability,HCI03,129
same,cell viability,HCI09,102 ± 19
same,cell viability,HCI11,89.4
same,cell viability,HCI13,127 ± 3.3
same,cell viability,HCI16,116
same,cell viability,UCD52,107.79 ± 0.095
same,cell viability,WHIM2,93.6 ± 18
same,cell viability,WHIM30,91.7 ± 2
Nc1cc(C(Cl)=C(Cl)Cl)c(S(N)(=O)=O)cc1S(N)(=O)=O [Clorsulon],cell viability,HCI01,107 ± 17
same,cell viability,HCI03,108
same,cell viability,HCI09,125 ± 47
same,cell viability,HCI11,106
same,cell viability,HCI13,194 ± 11
same,cell viability,HCI16,169
same,cell viability,UCD52,116 ± 11
same,cell viability,WHIM2,112 ± 14
same,cell viability,WHIM30,152 ± 7.4
COc1ccccc1OCC(O)CN1CCN(CC(=O)Nc2c(C)cccc2C)CC1 (stereo not drawn) [Ranolazine],cell viability,HCI01,136 ± 2.8
same,cell viability,HCI03,96.3
same,cell viability,HCI09,134 ± 75
same,cell viability,HCI11,103
same,cell viability,HCI13,120 ± 35
same,cell viability,HCI16,120
same,cell viability,UCD52,89.4 ± 19
same,cell viability,WHIM2,109 ± 19
same,cell viability,WHIM30,130 ± 17
O=C(O)C1=CC(=NNc2ccc([O-])c(C(=O)[O-])c2)C=CC1=O.[Na+].[Na+] [Olsalazine Sodium],cell viability,HCI01,123 ± 2.4
same,cell viability,HCI03,108
same,cell viability,HCI09,127 ± 47
same,cell viability,HCI11,102
same,cell viability,HCI13,120 ± 30
same,cell viability,HCI16,88.2
same,cell viability,UCD52,91.8 ± 7.2
same,cell viability,WHIM2,86.8 ± 7.9
same,cell viability,WHIM30,112 ± 7.4
CNC(C)C1CCC(N)C(OC2C(N)CC(N)C(OC3OCC(C)(O)C(NC)C3O)C2O)O1.O=S(=O)(O)O (stereo not drawn) [Gentamycin Sulfate],cell viability,HCI01,119 ± 8.9
same,cell viability,HCI03,90.7
same,cell viability,HCI09,100 ± 26
same,cell viability,HCI11,101
same,cell viability,HCI13,94.4 ± 9.3
same,cell viability,HCI16,97
same,cell viability,UCD52,94.8 ± 20
same,cell viability,WHIM2,72.4 ± 2
same,cell viability,WHIM30,116 ± 21
CC(C(=O)O)c1ccc2c(c1)CC(=O)c1ccccc1S2 (stereo not drawn) [Zaltoprofen],cell viability,HCI01,124 ± 32
same,cell viability,HCI03,120
same,cell viability,HCI09,95.5 ± 26
same,cell viability,HCI11,103
same,cell viability,HCI13,134 ± 6.7
same,cell viability,HCI16,112
same,cell viability,UCD52,77.9 ± 11
same,cell viability,WHIM2,98 ± 13
same,cell viability,WHIM30,82.8 ± 5.6
Clc1ccc2c(c1)CCc1cccnc1C2=C1CCNCC1 [Desloratadine],cell viability,HCI01,164 ± 55
same,cell viability,HCI03,143
same,cell viability,HCI09,99.6 ± 1.5
same,cell viability,HCI11,77.5
same,cell viability,HCI13,128 ± 19
same,cell viability,HCI16,128
same,cell viability,UCD52,67.2 ± 9.1
same,cell viability,WHIM2,69.5 ± 16
same,cell viability,WHIM30,102 ± 7.8
Clc1ccc(C(Cn2ccnc2)OCc2csc3c(Cl)cccc23)c(Cl)c1.O=[N+]([O-])O (stereo not drawn) [Sertaconazole nitrate],cell viability,HCI01,113 ± 34
same,cell viability,HCI03,85.1
same,cell viability,HCI09,53.6 ± 39
same,cell viability,HCI11,103
same,cell viability,HCI13,44.6 ± 5.4
same,cell viability,HCI16,103
same,cell viability,UCD52,107 ± 58
same,cell viability,WHIM2,150 ± 36
same,cell viability,WHIM30,123 ± 12
COc1ccc2cc(CCC(C)=O)ccc2c1 [Nabumetone],cell viability,HCI01,170 ± 32
same,cell viability,HCI03,172
same,cell viability,HCI09,200 ± 62
same,cell viability,HCI11,141
same,cell viability,HCI13,199 ± 10
same,cell viability,HCI16,136
same,cell viability,UCD52,151 ± 25
same,cell viability,WHIM2,117 ± 11
CC(=O)O.CC(O)C(CO)NC(=O)C1CSSCC(NC(=O)C(N)Cc2ccccc2)C(=O)NC(Cc2ccccc2)C(=O)NC(Cc2c[nH]c3ccccc23)C(=O)NC(CCCCN)C(=O)NC(C(C)O)C(=O)N1 (stereo not drawn) [Octreotide acetate],cell viability,HCI01,86.6 ± 6.2
same,cell viability,HCI03,135
same,cell viability,HCI09,87.9 ± 14
same,cell viability,HCI11,95.4
same,cell viability,HCI13,87.9 ± 3.6
same,cell viability,HCI16,90.1
same,cell viability,UCD52,84.3 ± 9.8
same,cell viability,WHIM2,86.9 ± 20
same,cell viability,WHIM30,102 ± 15
Clc1ccc(C(c2ccccc2Cl)C(Cl)Cl)cc1 (stereo not drawn) [Mitotane (Lsodren)],cell viability,HCI01,127 ± 3.6
same,cell viability,HCI03,112
same,cell viability,HCI09,148 ± 59
same,cell viability,HCI11,107
same,cell viability,HCI13,91.2 ± 3.4
same,cell viability,HCI16,121
same,cell viability,UCD52,97.871 ± 0.035
same,cell viability,WHIM2,96.3 ± 24
same,cell viability,WHIM30,142 ± 11
c1coc(CNc2ncnc3nc[nH]c23)c1 [Kinetin],cell viability,HCI01,109 ± 4.5
same,cell viability,HCI03,123
same,cell viability,HCI09,103 ± 12
same,cell viability,HCI11,100
same,cell viability,HCI13,120 ± 7.4
same,cell viability,HCI16,86.8
same,cell viability,UCD52,102 ± 20
same,cell viability,WHIM2,93.7 ± 4
same,cell viability,WHIM30,121 ± 4.5
O=C1C(CCC(O)c2ccc(F)cc2)C(c2ccc(O)cc2)N1c1ccc(F)cc1 (stereo not drawn) [Ezetimibe],cell viability,HCI01,109 ± 6.1
same,cell viability,HCI03,102
same,cell viability,HCI09,86.6 ± 20
same,cell viability,HCI11,92.5
same,cell viability,HCI13,121 ± 3.4
same,cell viability,HCI16,97.3
same,cell viability,UCD52,81.4 ± 3.2
same,cell viability,WHIM2,96 ± 5.4
same,cell viability,WHIM30,100 ± 5.3
CC(C)(O/N=C(\C(=O)N[C@@H]1C(=O)N2C(C(=O)[O-])=C(C[n+]3ccccc3)CS[C@H]12)c1csc(N)n1)C(=O)O [Ceftazidime],cell viability,HCI01,101 ± 17
same,cell viability,HCI03,98.6
same,cell viability,HCI09,97.7 ± 0.81
same,cell viability,HCI11,81.6
same,cell viability,HCI13,119 ± 8.4
same,cell viability,HCI16,149
same,cell viability,UCD52,120 ± 15
same,cell viability,WHIM2,120 ± 3.6
same,cell viability,WHIM30,99.7 ± 8.2
COc1ccc(Cl)cc1C(=O)NCCc1ccc(S(=O)(=O)NC(=O)NC2CCCCC2)cc1 [Glibenclamide],cell viability,HCI01,103 ± 13
same,cell viability,HCI03,151
same,cell viability,HCI09,93.7 ± 16
same,cell viability,HCI11,93.2
same,cell viability,HCI13,108.2 ± 0.86
same,cell viability,HCI16,110
same,cell viability,UCD52,119 ± 3.5
same,cell viability,WHIM2,134.7 ± 0.95
CCC1=C(C)CN(C(=O)NCCc2ccc(S(=O)(=O)NC(=O)NC3CCC(C)CC3)cc2)C1=O (stereo not drawn) [Glimepiride],cell viability,HCI01,158 ± 17
same,cell viability,HCI03,123
same,cell viability,HCI09,86.6 ± 14
same,cell viability,HCI11,147
same,cell viability,HCI13,93.2 ± 11
same,cell viability,HCI16,158
same,cell viability,UCD52,129 ± 3.5
same,cell viability,WHIM2,105 ± 6.7
same,cell viability,WHIM30,164.4 ± 0.77
"CC(CN1CC(=O)NC(=O)C1)N1CC(=O)NC(=O)C1.Cl (stereo not drawn) [Dexrazoxane HCl (ICRF-187, ADR-529)]",cell viability,HCI01,64.8 ± 50
same,cell viability,HCI03,134
same,cell viability,HCI09,107 ± 3.7
same,cell viability,HCI11,97.9
same,cell viability,HCI13,96.3 ± 1.9
same,cell viability,HCI16,84.2
same,cell viability,UCD52,96.1 ± 14
same,cell viability,WHIM2,70.2 ± 19
same,cell viability,WHIM30,114 ± 1.9
CC(C(=O)O)c1ccc2c(c1)[nH]c1ccc(Cl)cc12 (stereo not drawn) [Carprofen],cell viability,HCI01,175 ± 51
same,cell viability,HCI03,107
same,cell viability,HCI09,112 ± 6
same,cell viability,HCI11,95.3
same,cell viability,HCI13,102.2 ± 0.8
same,cell viability,HCI16,138
same,cell viability,UCD52,113 ± 3.4
same,cell viability,WHIM2,152 ± 30
same,cell viability,WHIM30,117.4 ± 0.51
CNC(=O)C(Cc1c[nH]c2ccccc12)NC(=O)C(CC(=O)NO)CC(C)C (stereo not drawn),cell viability,HCI01,141 ± 3.8
same,cell viability,HCI03,116
same,cell viability,HCI09,88.9 ± 9.2
same,cell viability,HCI11,129
same,cell viability,HCI13,92.5 ± 5.4
same,cell viability,HCI16,140
same,cell viability,UCD52,126 ± 16
same,cell viability,WHIM2,105 ± 14
Br.Br.Br.Br.Br.Cc1cc(N2CCN(C3CNC(C(=O)N4CCSC4)C3)CC2)n(-c2ccccc2)n1.Cc1cc(N2CCN(C3CNC(C(=O)N4CCSC4)C3)CC2)n(-c2ccccc2)n1 (stereo not drawn) [Teneligliptin hydrobromide],cell viability,HCI01,111 ± 3.1
same,cell viability,HCI03,95.2
same,cell viability,HCI09,82.5 ± 13
same,cell viability,HCI11,71.5
same,cell viability,HCI13,79.96 ± 0.58
same,cell viability,HCI16,88.2
same,cell viability,UCD52,82 ± 1.3
same,cell viability,WHIM2,99 ± 20
same,cell viability,WHIM30,88.4 ± 3.9
NC(=O)c1ncn(C2OC(CO)C(O)C2O)n1 (stereo not drawn) [Ribavirin],cell viability,HCI01,72.7 ± 49
same,cell viability,HCI03,148
same,cell viability,HCI09,92.7 ± 2.2
same,cell viability,HCI11,93.7
same,cell viability,HCI13,118 ± 9.9
same,cell viability,HCI16,110
same,cell viability,UCD52,96.4 ± 6.9
same,cell viability,WHIM2,99.1 ± 46
"CCCS(=O)(=O)Nc1ccc(F)c(C(=O)c2c[nH]c3ncc(-c4ccc(Cl)cc4)cc23)c1F [Vemurafenib (PLX4032, RG7204)]",cell viability,HCI01,118 ± 12
same,cell viability,HCI03,195
same,cell viability,HCI09,114 ± 7.1
same,cell viability,HCI11,98.3
same,cell viability,HCI13,106 ± 4.2
same,cell viability,HCI16,102
same,cell viability,UCD52,108 ± 1.8
same,cell viability,WHIM2,102.2 ± 0.85
same,cell viability,WHIM30,185 ± 5.3
NCC(=O)CCC(=O)O [5-Aminolevulinic acid HCl],cell viability,HCI01,79.2 ± 41
same,cell viability,HCI03,132
same,cell viability,HCI09,89.9 ± 2.3
same,cell viability,HCI11,83.2
same,cell viability,HCI13,113 ± 24
same,cell viability,HCI16,164
same,cell viability,UCD52,82.6 ± 7.6
same,cell viability,WHIM2,129 ± 24
same,cell viability,WHIM30,146 ± 6.6
CC(C)(OCc1nn(Cc2ccccc2)c2ccccc12)C(=O)O [Bindarit],cell viability,HCI01,86.5 ± 68
same,cell viability,HCI03,133
same,cell viability,HCI09,95.7 ± 2.3
same,cell viability,HCI11,86.6
same,cell viability,HCI13,136 ± 0.14
same,cell viability,HCI16,117
same,cell viability,UCD52,83.1 ± 3.1
same,cell viability,WHIM2,110 ± 19
same,cell viability,WHIM30,149 ± 27
CCOc1nc2cccc(C(=O)OCc3oc(=O)oc3C)c2n1Cc1ccc(-c2ccccc2-c2nc(=O)o[nH]2)cc1 [Azilsartan Medoxomil],cell viability,HCI01,100 ± 6.8
same,cell viability,HCI03,162
same,cell viability,HCI09,107 ± 2.2
same,cell viability,HCI11,94.2
same,cell viability,HCI13,106 ± 14
same,cell viability,HCI16,124
same,cell viability,UCD52,111 ± 8.7
same,cell viability,WHIM2,106 ± 18
same,cell viability,WHIM30,127 ± 2.7
CCOC(=O)c1ccc(C#Cc2ccc3c(c2)C(C)(C)CCS3)nc1 [Tazarotene],cell viability,HCI01,141 ± 48
same,cell viability,HCI03,108
same,cell viability,HCI09,127 ± 22
same,cell viability,HCI11,113
same,cell viability,HCI13,184 ± 8.9
same,cell viability,HCI16,97.9
same,cell viability,UCD52,104 ± 16
same,cell viability,WHIM2,123 ± 1.6
same,cell viability,WHIM30,188 ± 10
N#CC(=C1SCC(c2ccc(Cl)cc2Cl)S1)n1ccnc1 (stereo not drawn) [Luliconazole],cell viability,HCI01,131 ± 29
same,cell viability,HCI03,108
same,cell viability,HCI09,73.3 ± 15
same,cell viability,HCI11,90.6
same,cell viability,HCI13,70.2 ± 5.6
same,cell viability,HCI16,72.4
same,cell viability,UCD52,88.5 ± 4.3
same,cell viability,WHIM2,97.1 ± 3.4
same,cell viability,WHIM30,130 ± 7.6
COC(=O)N=NC=C1C=[N+]([O-])c2ccccc2N1O [Carbadox],cell viability,HCI01,106 ± 3.1
same,cell viability,HCI03,116
same,cell viability,HCI09,97.8 ± 8.7
same,cell viability,HCI11,107
same,cell viability,HCI13,106 ± 28
same,cell viability,HCI16,98.8
same,cell viability,UCD52,72.3 ± 12
same,cell viability,WHIM2,96.8 ± 9.7
same,cell viability,WHIM30,114 ± 9.4
